Source: PubChem (National Center for Advancing Translational Sciences (NCATS))
Only a selection was taken, and hits are over-represented in it overall.
Cycloheximide cs = Cycloheximide Counterscreen for Small Molecule Inhibitors of Shiga Toxin | AID 2314, 2010 | cell reporter, cycloheximide protein synthesis inhibition counterscreen | 300,000 tested, 12% active | max response, %; in the data active means max response mostly above about 13%, no sharp cut-off; inactive means mostly below about 14%; further: read at 38.3 µM for the half of the compounds with a filed dose
LmPK inh = qHTS Assay for Inhibitors of Leishmania Mexicana Pyruvate Kinase (LmPK); Q27686; purified LmPK, Kinase-Glo ATP luminescence, 1 h; Potency, µM (doses to about 57.5 µM), hits mostly inhibitors; 290,000 tested, 0.37% active; AID 1721, 2009
Target sequence (Q27686 whole entry, looked up): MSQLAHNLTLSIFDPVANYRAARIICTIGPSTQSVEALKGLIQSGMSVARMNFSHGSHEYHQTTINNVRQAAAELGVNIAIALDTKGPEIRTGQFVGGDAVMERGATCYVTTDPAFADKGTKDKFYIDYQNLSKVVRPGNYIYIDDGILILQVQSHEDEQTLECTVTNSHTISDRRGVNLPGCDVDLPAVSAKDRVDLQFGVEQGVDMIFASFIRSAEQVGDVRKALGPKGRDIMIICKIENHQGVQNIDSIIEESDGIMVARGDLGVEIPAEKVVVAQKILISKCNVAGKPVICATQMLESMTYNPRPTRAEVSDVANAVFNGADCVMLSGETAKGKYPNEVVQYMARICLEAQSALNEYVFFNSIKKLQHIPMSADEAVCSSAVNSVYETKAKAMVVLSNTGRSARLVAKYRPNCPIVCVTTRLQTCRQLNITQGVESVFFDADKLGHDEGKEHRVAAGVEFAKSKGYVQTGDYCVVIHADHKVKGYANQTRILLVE
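In 50 mM imidazole pH 7.2 with 7 mM MgCl2, LmPK (0.1 nM) turned over PEP (0.5 mM) and ADP (0.1 mM) for 1 h at room temperature. Luciferase read-out of ATP.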
Shiga inhibitor = A qHTS for Small Molecule Inhibitors of Shiga Toxin. inhibition, % at 38.7 µM. 290,000 tested, 9.2% active. Vero cells, Shiga toxin protein synthesis inhibition reporter; in the data active means inhibition mostly above about 28%, no sharp cut-off; inactive means mostly below about 43%
RE007 growth inh = qHTS Assay for Inhibitors of the HIV-1 protein Vpr. S. pombe RE007 Vpr strain, BacTiter-Glo ATP luminescence, 24 h. Potency, µM (titrated, usually from 92.2 µM), most hits filed as inhibitors. 360,000 tested, 0.21% active; active means well fitted falling curve with a large enough effect; inconclusive means small, poorly fitted or top-dose-only effect; inactive means no such curve, though single readings can be large or run the other way; further: nearly all actives have a fitted effect of over 50% in size
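Fission yeast strain RE007, carrying one chromosomally integrated HIV-1 vpr copy, was seeded at OD 0.01 in PMG+AL medium with 23 nL pinned compound. After 24 h at 30 °C and 99% humidity, viability was read by BacTiter-Glo luminescence.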
FBPA Giardia inh = qHTS Assay for Inhibitors of Fructose-1,6-bisphosphate Aldolase from Giardia Lamblia; Potency, µM (top dose mostly 59.6 µM), hits mostly inhibitors; purified Giardia FBPA; 290,000 tested, 0.71% active; A8B2U2; further: nearly all actives have a fitted effect of over 55% in size
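Giardia FBPA (40 nM reagent) was preincubated 10 min at RT with compound (up to 57.5 uM final), then substrate plus GAPDH/TPI/NAD/arsenate coupling system with diaphorase/resazurin was added; resorufin fluorescence (525/598 nm) was read after 20 min.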
Tb PYK inh = qHTS of Trypanosoma Brucei Inhibitors | pyruvate kinase (Trypanosoma brucei), Q57TT1 | TbPYK enzyme, Kinase-Glo Plus ATP luminescence, 45 min | Potency, µM (highest dose often 76.8 µM), actives largely listed as inhibitors | 410,000 tested, 0.12% active; further: nearly all actives have a fitted effect of over 50% in size
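Glycolytic pyruvate kinase of T. brucei was incubated with substrate, test compound and 130 uM ADP for 45 minutes at room temperature. Luminescent Kinase-Glo Plus signal was measured after 10 minutes.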
Hits are given with their value; [ ] = another dose, or the depositor's remark. Unless noted, the call rests on the fitted dose curve; in most records, active means well fitted curve in the direction sought with a large enough effect; inconclusive means small, poorly fitted or top-dose-only effect, or another doubt; inactive means no such curve, though single readings can be large; an effect the other way counts as inactive or inconclusive.

Results for CCCCOC(=O)c1ccc(NC(=O)c2ccccc2OC)cc1 ?
Cycloheximide cs: inactive; LmPK inh: inactive; Shiga inhibitor: 29; RE007 growth inh: inactive; FBPA Giardia inh: inactive; Tb PYK inh: inactive

What do the screens show for `CC(C)c1c(O)c(-c2cc3c(c(C(C)C)c2O)CCC2C(C)(C)CCC[C@@]32C)cc2c1CCC1C(C)(C)CCC[C@@]21C` (stereo not given in full)?
FBPA Giardia inh: inactive

Results for CC(C)(C)C(=O)COC(=O)c1cccc(NC(=O)c2ccco2)c1 ?
Cycloheximide cs: 26.8; LmPK inh: inactive; Shiga inhibitor: inactive; RE007 growth inh: inactive; FBPA Giardia inh: inactive; Tb PYK inh: inactive

How did c1ccc2c(Nc3nc4c(s3)CCCC4)cccc2c1 do in these assays?
Cycloheximide cs: 45.1; LmPK inh: inactive; Shiga inhibitor: 111.9; RE007 growth inh: inactive; Tb PYK inh: inconclusive

How did COC(=O)CSc1nnc(C)c(=O)[nH]1 do in these assays?
Cycloheximide cs: inactive; LmPK inh: inactive; Shiga inhibitor: inactive; RE007 growth inh: inactive; FBPA Giardia inh: inactive; Tb PYK inh: inactive

How did CCc1nc2ccccc2n2c(-c3ccccc3)c3c(=O)n(C)c(=O)n(C)c3c12 do in these assays?
Tb PYK inh: inactive

Results for COc1ccccc1N1CCN(C(=O)Cn2cnc3onc(-c4ccc(F)cc4)c3c2=O)CC1 ?
Tb PYK inh: inactive

What do the screens show for `Cc1nc(NC(=O)c2oc3ccccc3c2C)sc1C(=O)N(C)C`?
Cycloheximide cs: 40.1; LmPK inh: inactive; Shiga inhibitor: 52.3; RE007 growth inh: inactive; FBPA Giardia inh: inactive; Tb PYK inh: inactive

Results for O=C(c1cccc(Cl)c1)N1CCN(Cc2ccc3c(c2)OCO3)CC1 ?
Cycloheximide cs: inactive; LmPK inh: inactive; Shiga inhibitor: inactive; RE007 growth inh: inactive; FBPA Giardia inh: inactive; Tb PYK inh: inactive

What do the screens show for `O=C(Nc1ccc(Br)cn1)c1ccc(Br)s1`?
Cycloheximide cs: 62; LmPK inh: inactive; Shiga inhibitor: 108; RE007 growth inh: inactive; FBPA Giardia inh: inactive; Tb PYK inh: inactive

Results for Cc1ccc(NC(=O)COC(=O)Cn2nc(C)c([N+](=O)[O-])c2C)c([N+](=O)[O-])c1 ?
Cycloheximide cs: 28; LmPK inh: inactive; Shiga inhibitor: inactive; RE007 growth inh: inactive; FBPA Giardia inh: inactive; Tb PYK inh: inactive

How did COc1cccc(CNc2ncc(Br)cc2Br)c1O do in these assays?
Cycloheximide cs: 66; LmPK inh: inactive; Shiga inhibitor: 61; RE007 growth inh: inconclusive; FBPA Giardia inh: inactive[12.9 µM]; Tb PYK inh: inactive

How did CCCC(=O)Nc1ccc(-c2nc3cc(C)c(C)cc3o2)c(O)c1 do in these assays?
Cycloheximide cs: 32; LmPK inh: inactive; Shiga inhibitor: inactive; RE007 growth inh: inactive; FBPA Giardia inh: inactive; Tb PYK inh: inactive

Results for Cc1cccc(O)c1C ?
RE007 growth inh: inactive; Tb PYK inh: inactive

What do the screens show for `O=C(NN=C1CCCCCCCCCCC1)c1cccnc1`?
Cycloheximide cs: inactive; LmPK inh: inactive; Shiga inhibitor: inactive; RE007 growth inh: inactive; FBPA Giardia inh: inactive; Tb PYK inh: inactive

What do the screens show for `CC(C)NC(=NCc1ccc(Cl)cc1Cl)Nc1ccccc1`?
Cycloheximide cs: inactive; LmPK inh: inactive; Shiga inhibitor: inactive; RE007 growth inh: inconclusive; FBPA Giardia inh: inactive; Tb PYK inh: inactive

Results for CCc1ccc(-c2nnn(CCC#N)n2)cc1 ?
Cycloheximide cs: 29; LmPK inh: inactive; Shiga inhibitor: 40; RE007 growth inh: inactive; FBPA Giardia inh: inactive; Tb PYK inh: inactive

How did CC(=O)Nc1nnc(COc2ccc(Cl)cc2)s1 do in these assays?
Cycloheximide cs: 57; LmPK inh: inactive; Shiga inhibitor: 92; RE007 growth inh: inactive; FBPA Giardia inh: inactive; Tb PYK inh: inactive

How did Cc1ccc(-c2cc(C(=O)NCC3CCCO3)no2)cc1 (stereo not given) do in these assays?
Cycloheximide cs: 48; LmPK inh: inactive; Shiga inhibitor: 49; RE007 growth inh: inactive; FBPA Giardia inh: inactive; Tb PYK inh: inactive

Results for COc1cc(/C=N/NC(=O)CN2CCCCC2)ccc1OCc1ccccc1 ?
Cycloheximide cs: 28; LmPK inh: inactive; Shiga inhibitor: active; RE007 growth inh: inactive; FBPA Giardia inh: inactive; Tb PYK inh: inactive

Results for COc1ccc2c(c1)c1c(c(=O)n(-c3ccc(OC)c(OC)c3)c(=O)n1Cc1ccccc1F)n2C ?
Tb PYK inh: inactive

What do the screens show for `Cc1ccc(OC(=O)CCN2C(=O)c3ccccc3C2=O)cc1C`?
Cycloheximide cs: inactive; LmPK inh: inactive; Shiga inhibitor: inactive; RE007 growth inh: inactive; FBPA Giardia inh: inactive; Tb PYK inh: inactive

How did CCCCOc1ccc(C2=NC(c3ccncc3)=Nc3ccc(Br)cc3N2)cc1 do in these assays?
Tb PYK inh: inactive

What do the screens show for `CN(C)C1CN(Cc2cn(Cc3cccc(C(F)(F)F)c3)nn2)S(=O)(=O)C1` (stereo not given)?
RE007 growth inh: inactive; Tb PYK inh: inactive

What do the screens show for `CC(C)Sc1ncnc2c1oc1ccccc12`?
Cycloheximide cs: 32; LmPK inh: inactive; Shiga inhibitor: 85; RE007 growth inh: inactive; FBPA Giardia inh: inactive; Tb PYK inh: inactive

Results for C/C=C/C=N/Nc1nc(-c2ccc([N+](=O)[O-])cc2)cs1 ?
Cycloheximide cs: inactive; LmPK inh: inactive; Shiga inhibitor: 90; RE007 growth inh: inactive; FBPA Giardia inh: inactive; Tb PYK inh: inactive

How did CCOc1ccc(NC(=O)CN2CCN(C3CCCCC3)C(=O)C2=O)cc1 do in these assays?
Tb PYK inh: inactive

What do the screens show for `CC(=O)Nc1nnc(COc2ccccc2)s1`?
Cycloheximide cs: 21; LmPK inh: inactive; Shiga inhibitor: 55; RE007 growth inh: inactive; FBPA Giardia inh: inactive; Tb PYK inh: inactive

What do the screens show for `CNC(=O)N/N=C(\N)c1ccccn1`?
Cycloheximide cs: 19; LmPK inh: inactive; Shiga inhibitor: inactive; RE007 growth inh: inactive; FBPA Giardia inh: inconclusive; Tb PYK inh: inactive

How did CC1Cc2cc(/C=C3/SC(=S)N(C)C3=O)ccc2O1 (stereo not given) do in these assays?
Cycloheximide cs: inactive; LmPK inh: inactive; Shiga inhibitor: inactive; RE007 growth inh: inactive; FBPA Giardia inh: inactive; Tb PYK inh: inactive

Results for Cc1cc(F)ccc1NC(=O)Cn1c(=O)ccc2cc(S(=O)(=O)N3CCC(C)CC3)ccc21 ?
Tb PYK inh: inactive

How did COc1cc(/C=N/NC(=O)COc2ccc(C)cc2)ccc1OC(=O)c1cccs1 do in these assays?
Cycloheximide cs: 16; LmPK inh: inactive; Shiga inhibitor: inactive; RE007 growth inh: inactive; FBPA Giardia inh: inactive; Tb PYK inh: inactive
